Experimental findings from PubChem BioAssay AID1851 (National Center for Advancing Translational Sciences (NCATS), 2009) are described below.

Screen size: about 16,000 compounds; about 5,800 (36%) were called active. Inconclusive results (about 23%) are left out. This is one part of the list. Values without a mark were called inactive. Calls follow the shape of the dose curve; as a rule, active = well fitted curve in the direction sought with a large enough effect; inconclusive = small, poorly fitted or top-dose-only effect, or effect the other way; inactive = no such curve, though single readings can be large or run the other way.
% is scaled to controls: 0 for no effect and ±100 for the full control effect.

Chain of Cytochrome P450 2C19 (Homo sapiens) (P33261 whole entry, looked up): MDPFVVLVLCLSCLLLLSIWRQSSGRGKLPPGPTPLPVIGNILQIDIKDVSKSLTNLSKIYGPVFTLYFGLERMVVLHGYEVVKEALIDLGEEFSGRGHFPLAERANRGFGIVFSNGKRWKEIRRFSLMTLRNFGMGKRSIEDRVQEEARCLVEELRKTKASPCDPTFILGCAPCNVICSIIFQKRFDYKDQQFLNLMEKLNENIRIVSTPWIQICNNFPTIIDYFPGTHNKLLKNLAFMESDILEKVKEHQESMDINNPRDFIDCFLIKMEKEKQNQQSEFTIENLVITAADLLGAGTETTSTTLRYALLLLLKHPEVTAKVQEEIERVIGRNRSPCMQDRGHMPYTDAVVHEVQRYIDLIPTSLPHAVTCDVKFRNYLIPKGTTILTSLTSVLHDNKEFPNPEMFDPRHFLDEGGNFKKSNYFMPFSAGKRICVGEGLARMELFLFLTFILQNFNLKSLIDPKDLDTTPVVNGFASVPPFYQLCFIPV

For the assay, the target named is Cytochrome P450 2C19 (Homo sapiens) (UniProt P33261). The assay is described as follows: Cytochrome panel assay with activity outcomes. Conditions: recombinant CYP, pro-luciferin dealkylation, luminescence, p450-cyp2c19; series mostly up to 57.1 µM; activity, negative = inhibition: at the top concentration. On the procedure:
The P450 gene superfamily is involved in the metabolism and clearance of xenobiotics. This assay used various human CYP P450 isozymes to measure the dealkylation of various pro-luciferin substrates to luciferin. The luciferin is then measured by luminescence after the addition of a luciferase detection reagent. Pro-luciferin substrate concentration in the assay was equal to its KM for its CYP P450 isozyme. Inhibitors and some substrates limit the production of luciferin, and decrease measured luminescence.
NCGC Assay Protocol Summary:
1, Reagent, 2 uL, Isozyme and Pro-Luciferin
2, Library compounds, 23 nl, 40 uM to 0.24 nM dilution series
3, Controls, 23 nl, Isozyme specific inhibitor
4, Reagent, 2 uL, NADPH regeneration solution
5, Incubation time, 60 min, Isozyme specific temperature
6, Reagent, 4ul, Detection reagent
7, Incubation time, 20 min, Isozyme specific temperature
8, Detection, 1 sec, ViewLux luminescent read
The luciferase-based P450-GloTM Screening Systems were obtained from Promega (Madison, WI) for CYP 1A2 (V9770), CYP 2C9 (V9790), CYP2 C19 (V9880), CYP 2D6 (V9890), and CYP 3A4 Luciferin-PPXE (V9910) and were adapted for 1,536-well microplates and an automated protocol. The control compounds furafylline for 1A2 (F124), sulfaphenazole for CYP 2C9 (S0758), ketoconazole for CYP 2C19 (K1003), quinidine for 2D6 (Q3625), and ketoconazole for 3A4 (K1003) were purchased from Sigma Aldrich (St. Louis, MO). Recombinant P450 enzymes were obtained from baculovirus constructs expressed in insect cells (BD/Gentest).
Medium-binding white solid Kalypsys plates used. Mixtures kept on ice. 1A2: 10 nM 1A2, 100 uM Luc-ME, 100 mM KPO4; 2C9: 10 nM 2C9, 100 uM Luc-H, 25 mM KPO4; 2C19: 5 nM 2C19, 10 uM Luc-H EGE, 50 mM KPO4; 2D6: 5 nM 2D6, 30 uM Luc-ME EGE, 100 mM KPO4; 3A4: 10 nM, 25 uM Luc-PPXE. All amounts are reflected in their final concentration, working concentration is 2x.
NADPH regeneration solution: 1.3 mM NADP+, 3.3 mM glucose-6-phosphate, 3.3 mM MgCl2, 0.4 U/mL glucose-6-phosphate dehydrogenase for all isozymes, 200 mM KPO4 for 3A4. Mixture prepared at RT but kept on ice during automated run.
RT incubation in auxilliary plate hotel for 1A2, 2D6, and 3A4; 37C for 2C9 and 2C19.
Keywords: P450, CYP1A2, CYP2C19, CYP2C9, CYP2D6, CYP3A4, Luciferase, MLSMR, MLSCN, NIH Roadmap, qHTS, NCGC
With `COc1ccc2c3c([nH]c2c1)[C@H]1C[C@@H]2[C@@H](C[C@@H](O)[C@H](OC)[C@H]2C(=O)O)CN1CC3`, the “activity, negative = inhibition” value was 19% [at 11.4 µM]. For the compound `CCN(CC)S(=O)(=O)c1ccc2c3c(cccc13)C(=O)S2`, the concentration at half-maximal activity (AC50) (usually the concentration giving half of the maximal activity seen) is 1 µM (active). `CCc1ccc(OCC(=O)NC(=S)Nc2ccc(F)cc2)c(Br)c1`: the AC50 is 8.91 µM (active). On the same count and under the same terms, to `COn1c(-c2ccccc2)nc2c1CCc1nonc1-2` belongs 15.8 µM (active). Turning to `Cn1cc(/C=C2/SC(=O)N(CC(=O)Nc3ccc4c(c3)OCO4)C2=O)c2ccccc21`, the AC50 was 0.794 µM (active).

With `N=C1[C@@H](O)[C@]2(I)c3ccccc3N3C(=N)[C@H](O)[C@@H]4c5ccccc5N1[C@@H]4[C@@H]32`, the AC50 is 3.16 µM (active). On the same count and under the same terms, then `COC(=O)c1ccc(-n2cncn2)c(F)c1`, with 7.08 µM (active); and `CCOc1ccc(OCC)c(-c2c(=O)n(OCc3ccc(C(C)(C)C)cc3)c3ccccc3[n+]2[O-])c1`, with 1.58 µM (active). On the same count and under the same terms, then `CN(C)c1ccc(-c2cc(Nc3ccc(F)cc3)ncn2)cc1`, with 2 µM (active).

For `COc1ccc(C(=O)NCc2ccc(-c3nc4ccccc4s3)cc2)cc1`, the AC50 was 7.94 µM (active). Still for that read-out and setting: then `CCCN(CCC)C(=S)NC(=O)c1ccc(Cl)cc1Cl`, with 2.51 µM (active); and `CCCCN1CSC(=S)N(Cc2ccccc2)C1`, with 1.26 µM (active).

Take `O=C(O)/C(=C/c1c(C(=O)O)[nH]c2cc(Cl)cc(Cl)c12)c1ccccc1`: the “activity, negative = inhibition” value was -13.2%.

Consider `Cc1ccc(C(=O)Nc2ccc3nccnc3c2)cc1`, for which the AC50 was 14.1 µM (active). The same measure, in the same setting: to `CCc1cc(C(c2ccccc2OC)N2CCOCC2)c(NC(=O)c2ccccc2)s1` (centres undefined) belongs 11.2 µM (active).

Take `CC1(C)OC(=O)C(=CNCC(O)c2ccccc2)C(=O)O1` (centres undefined): the AC50 is 11.2 µM (active).

Turning to `COc1ccc(NC(=O)N2CCC3(CC2)CCN(S(C)(=O)=O)CC3)cc1`, the AC50 is 3.16 µM (active). The same measure, in the same setting: to `COCCN(C(=O)C(C)C)c1nnc(-c2ccc(C)cc2)s1` belongs 7.94 µM (active); to `Clc1ccc(-c2nnc(-c3ccccc3)c(N3CCSCC3)n2)cc1`, 14.1 µM (active); to `CC(=O)N1c2ccc(S(=O)(=O)CCC(=O)O)cc2CC1C` (centres undefined), “inactive”. On to `O=C(O)CCCCCn1c(SCC(=O)N2CCCC2)nc2ccsc2c1=O`, for which the “activity, negative = inhibition” value is 16.5%. As for `Cc1ccc(C2(C)NC(=O)N(CC(=O)Nc3cc(C)on3)C2=O)cc1` (centres undefined), the “activity, negative = inhibition” value is -26.8%. For `CN(C)CCNC(=O)c1cc(Br)ccc1Cl`, the “activity, negative = inhibition” value was -28.6%. Regarding `CCN1C(=O)[C@H]2[C@H]3[C@H](O)[C@H](O)C/C(=N/OC[C@@H](O)COCc4ccco4)[C@H]3CC[C@@H]2C1=O`, the activity, negative = inhibition is -33.5% [at 11.4 µM].

`Cc1noc(C)c1CS(=O)(=O)c1ccc(Br)cc1`: the AC50 is 0.282 µM (active). Still for that read-out and setting: to `O=S(=O)(c1ccccc1)N1CCC[C@@]2(CCN(c3ccccc3)C2)C1` belongs 0.316 µM (active). In the case of `C=C(C)COc1ccc2c(c1)CCC1C2CC[C@]2(C)C(=O)/C(=N/O)CC12` (some centres undefined), the activity, negative = inhibition was 19.2% [at 11.4 µM]. `CCN(CC)S(=O)(=O)c1ccc2c(c1)nc(SCC(=O)N1CCOCC1)n2-c1ccccc1OC`: the “activity, negative = inhibition” value was -25.7%. On the same count and under the same terms, then `O=C(ON=C1CCN(S(=O)(=O)c2ccccc2)CC1)c1ccccc1`, with -10.7%.

For the compound `CCCC[C@@H]1CN2[C@H](c3ccc(Br)cc3)[C@@H](C)CC[C@H]2C(=O)O1`, the “activity, negative = inhibition” value is -43.3% [at 11.4 µM].

Consider `O=c1oc2cc(Oc3c([N+](=O)[O-])cc(C(F)(F)F)cc3[N+](=O)[O-])ccc2c2c1CCCC2`, for which the AC50 was 2.82 µM (active). With `Cc1cc2ccccc2c(=O)n1CC(=O)NCC(=O)N1CCCC1`, the “activity, negative = inhibition” value was -15.6%.

On to `C[C@H](O)[C@H](O)[C@@H]1CNc2nc(N)[nH]c(=O)c2N1`, for which the “activity, negative = inhibition” value is 26.5%. Turning to `Cc1ccc(NNS(=O)(=O)c2ccc(C)cc2)cc1`, the concentration at half-maximal activity (AC50) is 7.08 µM (active). With `CCOC(=O)c1[nH]c2cc(OC)c(OC)cc2c1NC(=O)c1nonc1C`, the “activity, negative = inhibition” value is -17.1%. Take `O=C(O)Cc1cc(Cl)ccc1O`: the activity, negative = inhibition was 42.6% [at 11.4 µM]. On to `Cc1noc(C)c1-c1nc(Nc2ccc(F)cc2)c2ccccc2n1`, for which the AC50 is 3.16 µM (active).

On to `CCOC(=O)c1c(C)oc2c1cc(O)c1ccccc12`, for which the AC50 was 3.55 µM (active). For the compound `CCCC1(C(=O)OC)C=C2C(=C(c3ccccc3)C(=O)C2C)CN1` (centres undefined), the AC50 was 7.94 µM (active). Regarding `COCCn1c(=O)c(-c2ccc(F)cc2)nc2cncnc21`, the “activity, negative = inhibition” value is -31.8%. Still for that read-out and setting: to `COc1cc(NCCC(=O)O)c2ncccc2c1` belongs -14.2% [at 11.4 µM].

With `Cc1cccc(C)c1NC(=O)C(c1ccc(Cl)cc1Cl)N1CCCCC1` (centres undefined), the AC50 is 15.8 µM (active).

For the compound `CC(C)[C@H](N)c1nnc(SC/C=C/c2ccccc2)o1`, the AC50 was 2 µM (active). On the same count and under the same terms, to `CCn1c(SCC(=O)NC2CCCc3ccccc32)nnc1-c1cccs1` (centres undefined) belongs 7.94 µM (active). The same measure, in the same setting: then `CC1=NN(c2ccc(C)cc2C)C(=O)C1C(c1ccccc1)C1C(=O)N(c2ccc(C)cc2C)N=C1C` (centres undefined), with 4.47 µM (active).

Regarding `COc1cc([C@H](O)CO)ccc1O`, the “activity, negative = inhibition” value is 9.63%. The same measure, in the same setting: to `COc1ccc(OC)c(NC(=O)c2cc3n(n2)C(C(F)(F)F)CC(c2ccc4c(c2)OCO4)N3)c1` (centres undefined) belongs -10.9%. In the case of `Cc1cc(=O)oc(C)c1C(=O)NCc1cccnc1`, the “activity, negative = inhibition” value was 12.1%.

For the compound `CCOC(=O)N/N=C1/C[C@@H](O)[C@@H](O)[C@@H]2[C@@H]3C(=O)N(c4cccc(Oc5ccccc5)c4)C(=O)[C@H]3CC[C@@H]12`, the activity, negative = inhibition was -10.2% [at 11.4 µM].
